Reference: PubChem BioAssay AID1159580 (chemical genetic matrix, 2015)
About 2,000 (36%) of roughly 5,500 compounds were called active. Not shown: some 18% with an inconclusive outcome. Cut-off read from the data, not from the text of the source: active = normalized growth mostly below about 0.91 (no sharp cut-off); inconclusive = no clear call, values can overlap the other calls; inactive = mostly above about 0.92. Some of the results follow.

Experiment: chemical genetic growth profiling, strain panel (AID 1159580);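 note: tested at 20 µM; growth read once vehicle control cultures reached saturation at 30 °C; 1 = growth at the plate median or of vehicle wells; lower values mean less growth of the strain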
Details: growth OD

Measured: normalized growth

CC(C)CCCC(C)C1CC[C@@]2(C)C3=C(CC[C@]12C)[C@@]1(C)CC[C@H](O)C(C)(C)C1CC3 (stereo partly specified)
inactive: S. cerevisiae deletion strains, locus YAL013W, strain DEP1, hits give low values 1.01 | S. cerevisiae deletion strains, locus YBR021W, strain FUR4, hits give low values 0.959 | S. cerevisiae deletion strains, locus YBR229C, strain ROT2, hits give low values 1 | S. cerevisiae deletion strains, locus YCL029C, strain bik1, hits give low values 0.976 | S. cerevisiae deletion strains, locus YDL035C, strain GPR1, hits give low values 1 | S. cerevisiae deletion strains, locus YDL074C, strain BRE1, hits give low values 1.06 | S. cerevisiae deletion strains, locus YDL101C, strain DUN1, hits give low values 1.01 | S. cerevisiae deletion strains, locus YDL134C, strain PPH21, hits give low values 0.997 | S. cerevisiae deletion strains, locus YDL185W, strain tfp1, hits give low values 0.985 | S. cerevisiae deletion strains, locus YDL192W, strain arf1, hits give low values 0.983 | S. cerevisiae deletion strains, locus YDR101C, strain arx1, hits give low values 0.996 | S. cerevisiae deletion strains, locus YDR150W, strain NUM1, hits give low values 1 | S. cerevisiae deletion strains, locus YDR162C, strain NBP2, hits give low values 1.02 | S. cerevisiae deletion strains, locus YDR318W, strain mcm21, hits give low values 0.974 | S. cerevisiae deletion strains, locus YDR388W, hits give low values 0.981 | S. cerevisiae deletion strains, locus YDR502C, strain sam2, hits give low values 0.99 | S. cerevisiae deletion strains, locus YEL061C, strain CIN8, hits give low values 1.01 | S. cerevisiae deletion strains, locus YER110C, hits give low values 0.975 | S. cerevisiae deletion strains, locus YER155C, strain BEM2, hits give low values 1 | S. cerevisiae deletion strains, locus YER167W, strain BCK2, hits give low values 0.99 | S. cerevisiae deletion strains, locus YGL078C, strain dbp3, hits give low values 0.993 | S. cerevisiae deletion strains, locus YGL086W, strain mad1, hits give low values 0.986 | S. cerevisiae deletion strains, locus YGL248W, strain PDE1, hits give low values 0.995 | S. cerevisiae deletion strains, locus YGR078C, strain PAC10, hits give low values 1.04 | S. cerevisiae deletion strains, locus YGR135W, strain pre9, hits give low values 0.995 | S. cerevisiae deletion strains, locus YGR229C, strain SMI1, hits give low values 1.03 | S. cerevisiae deletion strains, locus YGR252W, strain gcn5, hits give low values 0.95 | S. cerevisiae deletion strains, locus YHR030C, strain SLT2, hits give low values 0.998 | S. cerevisiae deletion strains, locus YHR079C, strain IRE1 (second series), hits give low values 0.982 | S. cerevisiae deletion strains, locus YHR094C, strain hxt1, hits give low values 0.985 | S. cerevisiae deletion strains, locus YHR129C, strain ARP1, hits give low values 1 | S. cerevisiae deletion strains, locus YHR200W, strain rpn10, hits give low values 0.981 | S. cerevisiae deletion strains, locus YIL066C, strain RNR3, hits give low values 1.01 | S. cerevisiae deletion strains, locus YIL073C, strain SPO22, hits give low values 0.918 | S. cerevisiae deletion strains, locus YIL125W, strain kgd1, hits give low values 0.992 | S. cerevisiae deletion strains, locus YIR030C, strain dcg1, hits give low values 0.987 | S. cerevisiae deletion strains, locus YJL095W, strain BCK1, hits give low values 1.06 | S. cerevisiae deletion strains, locus YJL134W, strain LCB3, hits give low values 0.994 | S. cerevisiae deletion strains, locus YJL168C, strain set2, hits give low values 0.985 | S. cerevisiae deletion strains, locus YJL187C, strain SWE1 (second series), hits give low values 1 | S. cerevisiae deletion strains, locus YJR043C, strain POL32, hits give low values 0.987 | S. cerevisiae deletion strains, locus YJR075W, strain HOC1, hits give low values 1.03 | S. cerevisiae deletion strains, locus YKL009W, strain mrt4, hits give low values 0.939 | S. cerevisiae deletion strains, locus YKL068W, hits give low values 1 | S. cerevisiae deletion strains, locus YKL085W, strain MDH1 (second series), hits give low values 0.988 | S. cerevisiae deletion strains, locus YKL085W, strain MDH1, hits give low values 0.988 | S. cerevisiae deletion strains, locus YKL190W, strain CNB1, hits give low values 1 | S. cerevisiae deletion strains, locus YKR001C, strain vps1, hits give low values 0.984 | S. cerevisiae deletion strains, locus YLR039C, strain RIC1, hits give low values 0.985 | S. cerevisiae deletion strains, locus YLR058C, strain SHM2, hits give low values 1 | S. cerevisiae deletion strains, locus YLR102C, strain apc9, hits give low values 0.993 | S. cerevisiae deletion strains, locus YLR262C, strain YPT6, hits give low values 0.976 | S. cerevisiae deletion strains, locus YLR268W, strain sec22, hits give low values 0.996 | S. cerevisiae deletion strains, locus YLR330W, strain CHS5, hits give low values 1 | S. cerevisiae deletion strains, locus YLR342W, strain FKS1 (second series), hits give low values 0.96 | S. cerevisiae deletion strains, locus YLR371W, strain rom2, hits give low values 0.98 | S. cerevisiae deletion strains, locus YLR418C, strain cdc73, hits give low values 1.04 | S. cerevisiae deletion strains, locus YML016C, strain PPZ1, hits give low values 0.997 | S. cerevisiae deletion strains, locus YML032C, strain rad52, hits give low values 0.966 | S. cerevisiae deletion strains, locus YML124C, strain tub3, hits give low values 0.982 | S. cerevisiae deletion strains, locus YMR078C, strain ctf18, hits give low values 0.972 | S. cerevisiae deletion strains, locus YMR223W, strain ubp8, hits give low values 0.965 | S. cerevisiae deletion strains, locus YMR263W, strain SAP30, hits give low values 1.03 | S. cerevisiae deletion strains, locus YMR307W, strain GAS1, hits give low values 0.957 | S. cerevisiae deletion strains, locus YNL067W, strain RPL9B, hits give low values 1.04 | S. cerevisiae deletion strains, locus YNL128W, strain TEP1, hits give low values 1.04 | S. cerevisiae deletion strains, locus YNL153C, strain GIM3, hits give low values 1.02 | S. cerevisiae deletion strains, locus YNL233W, strain BNI4, hits give low values 1.01 | S. cerevisiae deletion strains, locus YNL250W, strain rad50, hits give low values 1.02 | S. cerevisiae deletion strains, locus YNL271C, strain bni1, hits give low values 0.988 | S. cerevisiae deletion strains, locus YNL298W, strain CLA4, hits give low values 0.967 | S. cerevisiae deletion strains, locus YNL307C, strain MCK1, hits give low values 0.959 | S. cerevisiae deletion strains, locus YNL322C, strain KRE1, hits give low values 1.01 | S. cerevisiae deletion strains, locus YNR052C, strain pop2, hits give low values 0.98 | S. cerevisiae deletion strains, locus YOL006C, strain TOP1, hits give low values 1.03 | S. cerevisiae deletion strains, locus YOL012C, strain htz1 0.94 | S. cerevisiae deletion strains, locus YOL147C, strain pex11, hits give low values 0.989 | S. cerevisiae deletion strains, locus YOR061W, strain CKA2, hits give low values 1.01 | S. cerevisiae deletion strains, locus YOR069W, strain VPS5, hits give low values 0.995 | S. cerevisiae deletion strains, locus YOR136W, strain idh2, hits give low values 0.979 | S. cerevisiae deletion strains, locus YOR144C, strain elg1, hits give low values 0.994 | S. cerevisiae deletion strains, locus YOR184W, strain ser1, hits give low values 0.932 | S. cerevisiae deletion strains, locus YOR316C, strain cot1, hits give low values 0.985 | S. cerevisiae deletion strains, locus YPL055C, strain LGE1, hits give low values 1.05 | S. cerevisiae deletion strains, locus YPL241C, strain CIN2, hits give low values 1 | S. cerevisiae deletion strains, locus YPR119W, strain clb2, hits give low values 0.999 | S. cerevisiae deletion strains, locus YPR141C, strain kar3, hits give low values 0.993 | S. cerevisiae deletion strains, locus YPR163C, strain tif3, hits give low values 0.981 | S. cerevisiae deletion strains, locus YPR167C, strain met16, hits give low values 0.994 | S. cerevisiae deletion strains, strain wtn01, hits give low values 0.985 | S. cerevisiae strains, strain wild type, hits give low values 0.957
